# Measurements reported in the supplement of paper PMC4466140.
# B1: unnamed (peptide)
# chain: KRKRFNLLLPKPYLT
# Tests used:
# Experiment in all cases: SPOT peptide array binding signal intensity (averaged, normalized) (arbitrary units (background-subtracted, floor 0; scale differs between SH3 domains)); higher = stronger binding of the SH3 domain to the peptide
# AgAbp1 = molecular target: AgAbp1
# Protocol: (§1)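 GST-tagged SH3 domains from S. cerevisiae (Sc), A. gossypii (Ag), C. albicans (Ca) and S. pombe (Sp) were incubated at 10 ug/ml overnight at 4 C on cellulose SPOT membranes carrying 292 synthetic 15-mer peptides mined from the S. cerevisiae proteome (cysteines replaced by serines). Binding was detected with anti-GST antibody, HRP secondary and chemiluminescence, quantified with Genespotter, and reported as normalized spot intensities averaged over biological replicates.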
# AgBbc1 = molecular target: AgBbc1
# Protocol: as §1
# AgBem1-D1 = molecular target: AgBem1-D1
# Protocol: as §1
# AgBzz1-D1 = molecular target: AgBzz1-D1
# Protocol: as §1
# AgBzz1-D2 = molecular target: AgBzz1-D2
# Protocol: as §1
# AgCyk3 = molecular target: AgCyk3
# Protocol: as §1
# AgFus1 = molecular target: AgFus1
# Protocol: as §1
# AgHof1 = molecular target: AgHof1
# Protocol: as §1
# AgHse1 = molecular target: AgHse1
# Protocol: as §1
# AgLsb1 = molecular target: AgLsb1
# Protocol: as §1
# AgLsb4 = molecular target: AgLsb4
# Protocol: as §1
# AgMyo5 = molecular target: AgMyo5
# Protocol: as §1
# AgNbp2 = molecular target: AgNbp2
# Protocol: as §1
# AgRvs167 = molecular target: AgRvs167
# Protocol: as §1
# AgSho1 = molecular target: AgSho1
# Protocol: as §1
# AgSla1-D1-D2 = molecular target: AgSla1-D1-D2
# Protocol: as §1
# AgSla1-D3 = molecular target: AgSla1-D3
# Protocol: as §1
# CaAbp1-D1 = molecular target: CaAbp1-D1
# Protocol: as §1
# CaAbp1-D2 = molecular target: CaAbp1-D2
# Protocol: as §1
# CaBbc1 = molecular target: CaBbc1
# Protocol: as §1
# CaBem1-D1 = molecular target: CaBem1-D1
# Protocol: as §1
# CaBzz1-D1 = molecular target: CaBzz1-D1
# Protocol: as §1
# CaBzz1-D2 = molecular target: CaBzz1-D2
# Protocol: as §1
# CaCyk3 = molecular target: CaCyk3
# Protocol: as §1
# CaFus1 = molecular target: CaFus1
# Protocol: as §1
# CaHof1 = molecular target: CaHof1
# Protocol: as §1
# CaHse1 = molecular target: CaHse1
# Protocol: as §1
# CaLsb1 = molecular target: CaLsb1
# Protocol: as §1
# CaLsb4 = molecular target: CaLsb4
# Protocol: as §1
# CaMyo5 = molecular target: CaMyo5
# Protocol: as §1
# CaNbp2 = molecular target: CaNbp2
# Protocol: as §1
# CaRvs167 = molecular target: CaRvs167
# Protocol: as §1
# CaRvs167-3 = molecular target: CaRvs167-3
# Protocol: as §1
# CaSho1 = molecular target: CaSho1
# Protocol: as §1
# CaSla1-D1-D2 = molecular target: CaSla1-D1-D2
# Protocol: as §1
# CaSla1-D3 = molecular target: CaSla1-D3
# Protocol: as §1
# ScAbp1 = molecular target: ScAbp1
# Protocol: as §1
# ScBbc1 = molecular target: ScBbc1
# Protocol: as §1
# ScBem1-D1 = molecular target: ScBem1-D1
# Protocol: as §1
# ScBzz1-D1 = molecular target: ScBzz1-D1
# Protocol: as §1
# ScBzz1-D2 = molecular target: ScBzz1-D2
# Protocol: as §1
# ScCyk3 = molecular target: ScCyk3
# Protocol: as §1
# ScFus1 = molecular target: ScFus1
# Protocol: as §1
# ScHof1 = molecular target: ScHof1
# Protocol: as §1
# ScHse1 = molecular target: ScHse1
# Protocol: as §1
# ScLsb1 = molecular target: ScLsb1
# Protocol: as §1
# ScLsb2 = molecular target: ScLsb2
# Protocol: as §1
# ScLsb3 = molecular target: ScLsb3
# Protocol: as §1
# ScLsb4 = molecular target: ScLsb4
# Protocol: as §1
# ScMyo3 = molecular target: ScMyo3
# Protocol: as §1
# ScMyo5 = molecular target: ScMyo5
# Protocol: as §1
# ScNbp2 = molecular target: ScNbp2
# Protocol: as §1
# ScPex13 = molecular target: ScPex13
# Protocol: as §1
# ScRvs167 = molecular target: ScRvs167
# Protocol: as §1
# ScSho1 = molecular target: ScSho1
# Protocol: as §1
# ScSla1-D1-D2 = molecular target: ScSla1-D1-D2
# Protocol: as §1
# ScSla1-D3 = molecular target: ScSla1-D3
# Protocol: as §1
# SpAbp1-D1 = molecular target: SpAbp1-D1
# Protocol: as §1
# SpBbc1 = molecular target: SpBbc1
# Protocol: as §1
# SpBzz1-D1 = molecular target: SpBzz1-D1
# Protocol: as §1
binder,measurement,setting,value
B1,SPOT peptide array binding signal intensity,AgAbp1,46
same,SPOT peptide array binding signal intensity,AgBbc1,16.5
same,SPOT peptide array binding signal intensity,AgBem1-D1,136
same,SPOT peptide array binding signal intensity,AgBzz1-D1,33
same,SPOT peptide array binding signal intensity,AgBzz1-D2,19.5
same,SPOT peptide array binding signal intensity,AgCyk3,3
same,SPOT peptide array binding signal intensity,AgFus1,356
same,SPOT peptide array binding signal intensity,AgHof1,49.5
same,SPOT peptide array binding signal intensity,AgHse1,745
same,SPOT peptide array binding signal intensity,AgLsb1,14.5
same,SPOT peptide array binding signal intensity,AgLsb4,104
same,SPOT peptide array binding signal intensity,AgMyo5,0.75
same,SPOT peptide array binding signal intensity,AgNbp2,99
same,SPOT peptide array binding signal intensity,AgRvs167,6.17
same,SPOT peptide array binding signal intensity,AgSho1,58
same,SPOT peptide array binding signal intensity,AgSla1-D1-D2,578
same,SPOT peptide array binding signal intensity,AgSla1-D3,4
same,SPOT peptide array binding signal intensity,CaAbp1-D1,458
same,SPOT peptide array binding signal intensity,CaAbp1-D2,418
same,SPOT peptide array binding signal intensity,CaBbc1,39.5
same,SPOT peptide array binding signal intensity,CaBem1-D1,31
same,SPOT peptide array binding signal intensity,CaBzz1-D1,28
same,SPOT peptide array binding signal intensity,CaBzz1-D2,46.5
same,SPOT peptide array binding signal intensity,CaCyk3,5
same,SPOT peptide array binding signal intensity,CaFus1,548
same,SPOT peptide array binding signal intensity,CaHof1,1.5
same,SPOT peptide array binding signal intensity,CaHse1,25.5
same,SPOT peptide array binding signal intensity,CaLsb1,8
same,SPOT peptide array binding signal intensity,CaLsb4,43.5
same,SPOT peptide array binding signal intensity,CaMyo5,1
same,SPOT peptide array binding signal intensity,CaNbp2,192
same,SPOT peptide array binding signal intensity,CaRvs167,8.5
same,SPOT peptide array binding signal intensity,CaRvs167-3,692
same,SPOT peptide array binding signal intensity,CaSho1,592
same,SPOT peptide array binding signal intensity,CaSla1-D1-D2,1
same,SPOT peptide array binding signal intensity,CaSla1-D3,6.5
same,SPOT peptide array binding signal intensity,ScAbp1,24
same,SPOT peptide array binding signal intensity,ScBbc1,6
same,SPOT peptide array binding signal intensity,ScBem1-D1,22
same,SPOT peptide array binding signal intensity,ScBzz1-D1,3
same,SPOT peptide array binding signal intensity,ScBzz1-D2,40
same,SPOT peptide array binding signal intensity,ScCyk3,58
same,SPOT peptide array binding signal intensity,ScFus1,570
same,SPOT peptide array binding signal intensity,ScHof1,≤ 0
same,SPOT peptide array binding signal intensity,ScHse1,1210
same,SPOT peptide array binding signal intensity,ScLsb1,34.8
same,SPOT peptide array binding signal intensity,ScLsb2,8.5
same,SPOT peptide array binding signal intensity,ScLsb3,114
same,SPOT peptide array binding signal intensity,ScLsb4,10
same,SPOT peptide array binding signal intensity,ScMyo3,1.5
same,SPOT peptide array binding signal intensity,ScMyo5,0.5
same,SPOT peptide array binding signal intensity,ScNbp2,158
same,SPOT peptide array binding signal intensity,ScPex13,0.75
same,SPOT peptide array binding signal intensity,ScRvs167,5
same,SPOT peptide array binding signal intensity,ScSho1,474
same,SPOT peptide array binding signal intensity,ScSla1-D1-D2,96
same,SPOT peptide array binding signal intensity,ScSla1-D3,2.75
same,SPOT peptide array binding signal intensity,SpAbp1-D1,146
same,SPOT peptide array binding signal intensity,SpBbc1,10.8
same,SPOT peptide array binding signal intensity,SpBzz1-D1,94.5
